Laboratory results from PubChem BioAssay (NCI).
The panel holds about 83,000 compounds, 20% with a hit somewhere; the sample as a whole holds those more often.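 Growth was measured after 48 h exposure to one concentration of compound in 96-well plates. Values under 10 count as active.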 The source made the active and inactive calls.

Assays:
Assay in all cases: NCI-60 one-dose screen, 48 h (100 = growth as untreated, 0 = no growth, -100 = all killed)
Conditions in all cases: 10 µM unless noted
DU-145 prostate = system: DU-145 prostate
K-562 leukemia = system: K-562 leukemia
MALME-3M melanoma = system: MALME-3M melanoma
MDA-MB-231 breast = system: MDA-MB-231 breast
RXF 393 renal = system: RXF 393 renal
SF-268 CNS = system: SF-268 CNS
SF-295 CNS = system: SF-295 CNS
SF-539 CNS = system: SF-539 CNS
UACC-257 melanoma = system: UACC-257 melanoma
M14 melanoma = system: M14 melanoma
HCT-15 colon = system: HCT-15 colon
HT29 colon = system: HT29 colon
SNB-75 CNS = system: SNB-75 CNS
SNB-19 CNS = system: SNB-19 CNS
U251 CNS = system: U251 CNS
PC-3 prostate = system: PC-3 prostate
SK-MEL-5 melanoma = system: SK-MEL-5 melanoma
UACC-62 melanoma = system: UACC-62 melanoma
LOX IMVI melanoma = system: LOX IMVI melanoma
SK-MEL-28 melanoma = system: SK-MEL-28 melanoma

Measured: growth

c1ccc(CO[C@H]2CO[C@H]3[C@@H]2OC[C@@H]3Oc2ccc(Nc3ncnc4ccsc34)cc2)cc1
active: SK-MEL-5 melanoma 9.33%
inactive: DU-145 prostate 89% | K-562 leukemia 62.1% | MALME-3M melanoma 53.4% | MDA-MB-231 breast 71.7% | RXF 393 renal 83.1% | SF-268 CNS 78% | SF-295 CNS 63.3% | SF-539 CNS 73.1% | UACC-257 melanoma 78% | M14 melanoma 79.5% | HCT-15 colon 78.7% | HT29 colon 81.9% | SNB-75 CNS 87.5% | SNB-19 CNS 82.7% | U251 CNS 81.9% | PC-3 prostate 80.3% | UACC-62 melanoma 59.9% | LOX IMVI melanoma 78.8% | SK-MEL-28 melanoma 88.9%

COc1ccc(CN2c3ccccc3Sc3ccccc32)c(F)c1
active: K-562 leukemia 8.99% | RXF 393 renal 0.721% | SF-295 CNS 7.51% | SF-539 CNS -3.66% | HT29 colon 3.61% | SNB-75 CNS -5.99%
inactive: DU-145 prostate 20.5% | MALME-3M melanoma 57% | MDA-MB-231 breast 60.4% | SF-268 CNS 52.3% | UACC-257 melanoma 52.3% | M14 melanoma 11.2% | HCT-15 colon 35.4% | SNB-19 CNS 40.9% | U251 CNS 30% | PC-3 prostate 30.3% | SK-MEL-5 melanoma 25.8% | UACC-62 melanoma 33.1% | LOX IMVI melanoma 52.7% | SK-MEL-28 melanoma 53%

O=C1CSC(c2c(Cl)cccc2Cl)N1c1nc(Cl)cc(=O)[nH]1 (stereo not given)
inactive: DU-145 prostate 123% | K-562 leukemia 93.2% | MALME-3M melanoma 216% | MDA-MB-231 breast 108% | RXF 393 renal 113% | SF-268 CNS 106% | SF-295 CNS 91.3% | SF-539 CNS 102% | UACC-257 melanoma 99.6% | M14 melanoma 106% | HCT-15 colon 123% | HT29 colon 111% | SNB-75 CNS 113% | SNB-19 CNS 103% | U251 CNS 112% | PC-3 prostate 73.1% | SK-MEL-5 melanoma 97% | UACC-62 melanoma 102% | LOX IMVI melanoma 104% | SK-MEL-28 melanoma 115%

CC(=O)CC(c1ccccc1)c1c(C)[nH]c2ccccc12 (stereo not given)
inactive: DU-145 prostate 110% | K-562 leukemia 87.2% | MALME-3M melanoma 100% | MDA-MB-231 breast 103% | RXF 393 renal 104% | SF-268 CNS 94.8% | SF-295 CNS 102% | SF-539 CNS 93.4% | UACC-257 melanoma 94.8% | M14 melanoma 94.4% | HCT-15 colon 97.5% | HT29 colon 103% | SNB-75 CNS 60.3% | SNB-19 CNS 93.2% | U251 CNS 105% | PC-3 prostate 87.9% | SK-MEL-5 melanoma 99.3% | UACC-62 melanoma 86.7% | LOX IMVI melanoma 90.5% | SK-MEL-28 melanoma 102%

COc1ccc2c(c1)c(-c1ccc(-c3cn(C)c4ccc(OC)cc34)o1)cn2C
inactive: DU-145 prostate 107% | MALME-3M melanoma 80.6% | MDA-MB-231 breast 69.1% | RXF 393 renal 66.8% | SF-268 CNS 71.8% | SF-295 CNS 62.2% | SF-539 CNS 18% | UACC-257 melanoma 90% | M14 melanoma 71.2% | HCT-15 colon 56.2% | HT29 colon 72.7% | SNB-75 CNS 71.4% | SNB-19 CNS 33.3% | U251 CNS 15% | UACC-62 melanoma 12.4% | LOX IMVI melanoma 53.2% | SK-MEL-28 melanoma 83.6%
active: K-562 leukemia 2.25% | PC-3 prostate 3% | SK-MEL-5 melanoma -2.83%

c1cc(NCCc2ccncc2)nc(-n2cnc3ccccc32)c1
inactive: DU-145 prostate 85.7% | K-562 leukemia 88.6% | MALME-3M melanoma 103% | MDA-MB-231 breast 98.2% | RXF 393 renal 82.7% | SF-268 CNS 82.3% | SF-295 CNS 105% | SF-539 CNS 90.3% | UACC-257 melanoma 93.8% | M14 melanoma 94% | HCT-15 colon 90.1% | HT29 colon 92.7% | SNB-75 CNS 112% | SNB-19 CNS 99.9% | U251 CNS 82.2% | PC-3 prostate 83% | SK-MEL-5 melanoma 93.7% | UACC-62 melanoma 91.2% | LOX IMVI melanoma 79.4% | SK-MEL-28 melanoma 109%

Cc1c(C(=O)NCCN2CCOCC2)cn2ncnc(Oc3ccc(NC(=O)Nc4ccc(Cl)c(C(F)(F)F)c4)cc3)c12
inactive: DU-145 prostate 42.3% | SF-268 CNS 29% | UACC-257 melanoma 24.3% | HCT-15 colon 21.8% | SNB-75 CNS 22.4% | SNB-19 CNS 20% | U251 CNS 14.5% | PC-3 prostate 11.4% | UACC-62 melanoma 14.8% | SK-MEL-28 melanoma 16.1%
active: K-562 leukemia 4.96% | MALME-3M melanoma -4.42% | MDA-MB-231 breast 7.21% | RXF 393 renal -26.8% | SF-295 CNS -29.3% | SF-539 CNS -2.93% | M14 melanoma 3.71% | HT29 colon 7.93% | SK-MEL-5 melanoma 6.48% | LOX IMVI melanoma -50.5%

COc1ccc(C(=O)/C=C/c2sc(Cl)nc2Cl)cc1
inactive: DU-145 prostate 61.9% | MALME-3M melanoma 32.1% | MDA-MB-231 breast 38.7% | RXF 393 renal 24.6% | SF-268 CNS 31.9% | SF-295 CNS 52.3% | UACC-257 melanoma 72.8% | HCT-15 colon 13.1% | HT29 colon 31.9% | SNB-75 CNS 50.9% | SNB-19 CNS 68.9% | U251 CNS 16.5% | PC-3 prostate 52.3% | UACC-62 melanoma 58.8% | SK-MEL-28 melanoma 53.2%
active: K-562 leukemia 9.56% | SF-539 CNS -20.5% | M14 melanoma 6.12% | SK-MEL-5 melanoma -39.1% | LOX IMVI melanoma -49.9%

CC(=O)c1ccc(Nc2nc(C(C)=O)c(C)s2)cc1
inactive: DU-145 prostate 102% | K-562 leukemia 88.7% | MALME-3M melanoma 105% | MDA-MB-231 breast 98% | RXF 393 renal 101% | SF-268 CNS 98% | SF-295 CNS 98.6% | SF-539 CNS 103% | UACC-257 melanoma 103% | M14 melanoma 104% | HCT-15 colon 97.4% | HT29 colon 100% | SNB-75 CNS 73.6% | SNB-19 CNS 97.5% | U251 CNS 100% | PC-3 prostate 95.3% | SK-MEL-5 melanoma 99.9% | UACC-62 melanoma 96.1% | LOX IMVI melanoma 99.9% | SK-MEL-28 melanoma 103%

CCCCn1c(=O)c(-c2cc(-c3ccc(Cl)cc3)nc(-c3ccc(Cl)cc3)c2)cc2ccc(Cl)cc21
inactive: DU-145 prostate 108% | K-562 leukemia 97.8% | MALME-3M melanoma 98.5% | MDA-MB-231 breast 96.5% | RXF 393 renal 103% | SF-268 CNS 94.2% | SF-295 CNS 100% | SF-539 CNS 96.1% | UACC-257 melanoma 101% | M14 melanoma 107% | HCT-15 colon 105% | HT29 colon 109% | SNB-75 CNS 86.4% | SNB-19 CNS 96.1% | U251 CNS 101% | PC-3 prostate 94.6% | SK-MEL-5 melanoma 104% | UACC-62 melanoma 95.4% | LOX IMVI melanoma 98.1% | SK-MEL-28 melanoma 106%

CN(C)CCS(=O)(=O)Nc1cc(-c2ccc3ncc(C#N)c(Nc4ccc(F)c(Cl)c4)c3c2)cnc1Cl
active: DU-145 prostate -10.3% | K-562 leukemia 6.62% | MALME-3M melanoma -50.5% | MDA-MB-231 breast -39.5% | RXF 393 renal -56% | SF-268 CNS -41% | SF-295 CNS -19% | SF-539 CNS -36.4% | UACC-257 melanoma -17.3% | M14 melanoma -40.4% | HCT-15 colon -14.6% | HT29 colon 5.5% | SNB-75 CNS -21% | SNB-19 CNS -67.2% | U251 CNS -46.2% | PC-3 prostate -43.5% | SK-MEL-5 melanoma -89.8% | UACC-62 melanoma -77.2% | LOX IMVI melanoma -61.3% | SK-MEL-28 melanoma -31.5%

COc1ccc(C(Cc2ccccc2)NCCN2CCOCC2)cc1 (stereo not given)
inactive: DU-145 prostate 110% | K-562 leukemia 101% | MALME-3M melanoma 86.8% | MDA-MB-231 breast 110% | RXF 393 renal 104% | SF-268 CNS 98% | SF-295 CNS 99.4% | SF-539 CNS 99.6% | UACC-257 melanoma 109% | M14 melanoma 90.6% | HCT-15 colon 99.8% | HT29 colon 87.7% | SNB-75 CNS 97.4% | SNB-19 CNS 106% | U251 CNS 108% | PC-3 prostate 93.8% | SK-MEL-5 melanoma 108% | UACC-62 melanoma 100% | LOX IMVI melanoma 91.4% | SK-MEL-28 melanoma 103%

COc1ccc(C(=O)N=Nc2c(O)n(C)c3ccccc23)cc1
inactive: DU-145 prostate 108% | K-562 leukemia 89.3% | MALME-3M melanoma 103% | MDA-MB-231 breast 85.2% | RXF 393 renal 100% | SF-268 CNS 95.8% | SF-295 CNS 101% | SF-539 CNS 89.8% | UACC-257 melanoma 106% | M14 melanoma 101% | HCT-15 colon 91.6% | HT29 colon 103% | SNB-75 CNS 91.6% | SNB-19 CNS 87.3% | U251 CNS 98.5% | PC-3 prostate 90.9% | SK-MEL-5 melanoma 89.1% | UACC-62 melanoma 90.6% | LOX IMVI melanoma 81.8% | SK-MEL-28 melanoma 107%
